Hits are enriched below; roughly 3.2% of the tested compounds scored in any of these assays.
CDK5 p35 inh – CDK5/p35 (human) kinase inhibition. inhibition, % at 10 µM. Recombinant CDK5/p35, ADP-Glo luminescence, 60 min. 330,000 tested, 0.01% active. Q00535+Q15078;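 active = highest replicate inhibition of at least 50% and at least 75% of replicates reaching 50%; inconclusive = only one of the two criteria met; inactive = both criteria failed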;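 also: plate controls were DMSO neutral control for no effect and GW8510 at 10 µM for full effect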
esBAF inh – SWI/SNF esBAF complex inhibition; reporter increase, % at 12.5 µM; 350,000 tested, 2% active; AID 602393; mouse ES cells, Bmi1-luciferase knock-in reporter, 24 h; 100% = twice the neutral-well signal; in the data active = activation above about 40%; inconclusive = no clear call, values can overlap the other calls;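 also: 0% = median of the plate's neutral control wells and 100% = double that signal; a rise in the Bmi1 reporter signal indicates esBAF inhibition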
dFosB act – enhances mouse delta FosB homodimer DNA binding; P13346; purified delta FosB, TAMRA-CDK5 oligo fluorescence polarization; percent of positive-control signal above neutral wells; activation, % at 25 µM; 340,000 tested, 0.99% active; AID 493131;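 active = mean activation above about 17%, with every replicate also reaching it, limit read from the data, passing the limit was not always enough; inconclusive = only one of the two conditions met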
Target sequence (P13346 whole entry, looked up): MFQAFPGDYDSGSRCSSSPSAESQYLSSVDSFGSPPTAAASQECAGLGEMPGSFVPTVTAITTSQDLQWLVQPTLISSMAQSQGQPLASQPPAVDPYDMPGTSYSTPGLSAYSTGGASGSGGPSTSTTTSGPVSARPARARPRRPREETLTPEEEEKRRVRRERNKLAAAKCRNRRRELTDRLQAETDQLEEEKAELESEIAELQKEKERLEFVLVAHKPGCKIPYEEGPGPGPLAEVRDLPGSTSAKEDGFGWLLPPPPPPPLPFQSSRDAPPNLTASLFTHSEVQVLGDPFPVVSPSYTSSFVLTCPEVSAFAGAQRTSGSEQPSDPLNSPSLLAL
Rtt109 HAT inh – blocks Candida albicans Rtt109/Vps75 acetyltransferase activity | Q5AAJ8 | purified Rtt109/Vps75, ThioGlo CoA-SH fluorescence, 4 h | inhibition, % at 34.9 µM | 330,000 tested, 0.16% active;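 active = inhibition of at least 50% in every replicate; inconclusive = best replicate reaches 50% inhibition but some replicates fall short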
Target sequence (Q5AAJ8 whole entry, looked up): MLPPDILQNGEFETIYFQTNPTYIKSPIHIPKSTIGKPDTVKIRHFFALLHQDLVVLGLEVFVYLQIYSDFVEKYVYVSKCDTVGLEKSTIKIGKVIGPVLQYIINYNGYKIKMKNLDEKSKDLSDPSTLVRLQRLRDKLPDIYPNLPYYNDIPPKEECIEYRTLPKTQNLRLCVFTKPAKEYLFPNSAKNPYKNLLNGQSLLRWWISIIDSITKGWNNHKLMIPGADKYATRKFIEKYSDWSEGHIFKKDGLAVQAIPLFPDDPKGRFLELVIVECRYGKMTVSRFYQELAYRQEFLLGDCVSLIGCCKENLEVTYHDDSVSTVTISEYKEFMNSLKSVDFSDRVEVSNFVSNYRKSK
SMARCA2 act – activators of SMARCA2 function; AID 652017; MG213 cells, MMTV-luciferase reporter, dexamethasone, overnight; activation, % at 9.1 µM; 370,000 tested, 1% active; in the data active = activation above about 7.8%;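 also: 0% = vehicle wells and 100% = reference activator wells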
DYRK1A inh – inhibitors of rat Dyrk1A kinase. Q63470. 310,000 tested, 0.43% active. ADP-Glo luminescence, NFATc1 peptide. inhibition, % at 12.5 µM; in the data active = inhibition above about 50%;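 also: plate controls were vehicle with enzyme for no effect and no enzyme for full effect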
SMARCA2 act conf – confirmation of SMARCA2 (BRM) function activators; AID 652260; activation, % at 9.1 µM; MG213 cells, MMTV-luciferase with dexamethasone, luminescence, overnight; MG213 cells expressing E1A, Rb sequestered; DMSO wells 0%, reference activator 100%; shares compounds with SMARCA2 act; 3,500 tested, 30% active;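 active = activation above its plate's cutoff, the mean activation of tested wells plus 3 SD, cut at about 7.9% in these data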
VP16 Luc act – counter-screen for SMARCA2 activators: GAL4-VP16 luciferase reporter activation. shares compounds with SMARCA2 act. HEK293 GAL4-VP16 pG5luc reporter, luciferase luminescence; scaled: DMSO wells 0%, SAHA wells 100%. activation, % at 9.1 µM. 3,500 tested, 41% active. AID 686939;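 active = activation above the solvent-only control well mean plus 3 SD, averaged across control plates, cut at about 5.2% in these data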
Numbers without * were called inactive; ? = inconclusive; . = no result given.

SMILES | CDK5 p35 inh | esBAF inh | dFosB act | Rtt109 HAT inh | SMARCA2 act | DYRK1A inh | SMARCA2 act conf | VP16 Luc act
Nc1ccc(-c2nc3ncccc3o2)c(Cl)c1 | 1 | ? | -2 | -3 | 5 | 7 | . | .
O=C(CC1NC2CCCCC2NC1=O)Nc1ccc2c(c1)OCO2 (configuration not stated) | 0 | -6 | -2 | -14 | 11* | 1 | -1 | 0
CSc1nc2c([nH]1)c(=S)n(C)c(=O)n2C | 0 | -9 | 5 | -7 | 8.4* | 2 | 9.0* | 1
CSc1nsc(SCC(=O)Nc2ccc(C(C)=O)cc2)n1 | -1 | 48* | -5 | 0 | 13* | -1 | 5 | 10*
CCCc1cc(C(=O)OC)c2ccccc2n1 | 0 | . | 4 | 0 | 8.3* | -3 | -2 | 1
COC(=O)C[C@H]1C[C@@H]2c3cc(NS(=O)(=O)c4ccccc4)ccc3O[C@@H]2[C@@H](CO)O1 | . | -6 | . | . | . | . | . | .
Cc1ccc(O)c(NC(=O)c2noc(C(C)C)c2[N+](=O)[O-])c1 | 0 | . | -4 | -5 | 9.0* | -1 | 6 | 1
Cn1c(C(=O)O)c(C=O)c2ccccc21 | 1 | -18 | -8 | -7 | -1 | 1 | . | .
C[C@@H]1CN([C@@H](C)CO)C(=O)c2cc(NC(=O)NC3CCCCC3)ccc2O[C@@H](C)CCCCO[C@H]1CN(C)Cc1ccc(Cl)c(Cl)c1 | . | 6 | . | . | . | . | . | .
C[C@@H]1CCCCO[C@H](CN(C)C(=O)C2CCCCC2)[C@@H](C)CN([C@@H](C)CO)C(=O)c2cc(NC(=O)CCC(F)(F)F)ccc2O1 | . | 5 | . | . | . | . | . | .
COc1ccc(C(=O)OCC(=O)Nc2ccc(F)c(F)c2F)cc1OC | 1 | 1 | 4 | -9 | 10* | -1 | 1 | -1
CCc1ccccc1-n1ncc(C(=O)Nc2ccc(OC)cc2)c1C | -2 | 25 | -6 | 2 | 8.0* | 0 | 5 | 12*
O=C(NCCN1C(=O)S/C(=C\c2ccc(Cl)cc2Cl)C1=O)C1=COCCO1 | -1 | 13 | -4 | -11 | 8.1* | 11 | 4 | 0
Cc1ccc(C(=O)Nc2ccc3c(c2)CCC3)cc1 | -1 | -56 | -5 | 10 | 2 | 2 | . | .
C[C@H](NC(=O)C[C@H]1C=C[C@H](NC(=O)Cc2ccccn2)[C@H](CO)O1)c1ccccc1 | . | 1 | . | . | . | . | . | .
CC(C)(C)[S@@](=O)N1Cc2cc(C(=O)NCc3ccccc3F)nc(-c3cccc(-c4ccncc4)c3)c2[C@H]1CCO | . | 10 | . | . | . | . | . | .
COc1ccc(-c2cn3cc(C(F)(F)F)cc(Cl)c3n2)cc1 | 0 | . | -4 | 7 | 12* | . | 5 | 11*
CC(C)n1cnc2cc(NC(=O)c3ccco3)ccc21 | -1 | 17 | 4 | -1 | 9.6* | 0 | 13* | 9.6*
CS(=O)(=O)Nc1cccc(C2=NN(S(C)(=O)=O)C(c3ccc4c(c3)OCO4)C2)c1 (configuration not stated) | 1 | . | -4 | 4 | 9.1* | 0 | 6 | 7.1*
C[C@@H]1CN([C@@H](C)CO)C(=O)c2cc(NS(=O)(=O)c3cccs3)ccc2O[C@@H]1CN(C)S(C)(=O)=O | . | -1 | . | . | . | . | . | .
Cc1ccc(O)c(NC(=O)c2cc(-c3cccs3)on2)c1 | 0 | 52* | 16 | -11 | 13* | -7 | 21* | 6.8*
Cc1noc(C)c1NC(=O)N(C)C[C@H]1Oc2ccc(NS(=O)(=O)c3cn(C)cn3)cc2CC(=O)N([C@@H](C)CO)C[C@H]1C | . | 1 | . | . | . | . | . | .
Cc1cc(C)c2c(N)c(-c3nc4ccccc4[nH]3)sc2n1 | 2 | . | -3 | -59 | 9.2* | 3 | 8.7* | 10*
CNC(=O)C[C@@H]1CC[C@@H]2[C@H](COC[C@@H](O)CN2Cc2ccc(C(F)(F)F)cc2)O1 | . | 4 | . | . | . | . | . | .
Cc1ccc(C(=O)CC(C(=O)O)n2ccc(C)n2)cc1 (configuration not stated) | -1 | 2 | -1 | 18 | 8.2* | -1 | -1 | 0
SMILES | CDK5 p35 inh | esBAF inh | dFosB act | Rtt109 HAT inh | SMARCA2 act | DYRK1A inh | SMARCA2 act conf | VP16 Luc act
CCOC(=O)CSC1=NC(=O)/C(=C\c2ccc(Cl)cc2)S1 | 1 | 12 | -9 | 6 | 9.3* | 49 | 5 | 4
CCN1CCc2c(sc(NC(=S)NC(=O)c3ccccc3)c2C#N)C1 | -1 | . | -11 | 21 | 1 | 1 | . | .
COCC(=O)Nc1ccc2c(c1)[C@H]1C[C@@H](CC(=O)NCCN3CCCCC3)O[C@H](CO)[C@H]1O2 | . | 0 | . | . | . | . | . | .
COc1ccc(NC(=O)C2CCCN(S(=O)(=O)c3ccc4[nH]c(=O)ccc4c3)C2)cc1OC (configuration not stated) | 1 | 2 | -2 | -3 | 15* | -1 | -5 | 1
Cc1ccc(Nc2nc(C(=O)N3CCC(C(=O)N4CCN(C)CC4)CC3)cs2)cc1 | 0 | 8 | -6 | 7 | 6 | 2 | . | .
O=C(CC(=O)c1ccccc1)Nc1ccccn1 | 1 | 6 | 4 | -5 | 13* | . | 7 | 9.2*
Cc1cc(NC(=O)c2ccc([N+](=O)[O-])o2)ccc1NC(=O)c1ccco1 | -1 | . | -3 | 9 | 10* | 2 | 18* | 2
CCCCn1c(N)c(N(CC(C)C)C(=O)c2cccc(S(=O)(=O)N3CCCCC3)c2)c(=O)[nH]c1=O | 0 | -4 | 6 | 9 | -3 | 3 | . | .
COc1ccc(Cn2cc(C(=O)c3ccccc3)c(=O)c3cc(OC)ccc32)cc1 | 0 | -7 | -2 | 4 | 8.9* | 14 | -2 | 0
CNC(=O)C[C@H]1CC[C@@H]2[C@H](COc3ccc(NC(=O)C4CC4)cc3C(=O)N2C)O1 | . | 7 | . | . | . | . | . | .
Fc1cc(F)c2nc(N3CCCC3)sc2c1 | 0 | . | -4 | -1 | 8.4* | . | 4 | 5
CCC(C)c1ccc(NC(=O)c2cccnc2)cc1 (configuration not stated) | 1 | 50* | -3 | -2 | 9.8* | 9 | 8.2* | 12*
Cc1ccc(S(=O)(=O)N[C@@H]2CC[C@@H](CCNC(=O)Cc3ccccn3)O[C@H]2CO)cc1 | . | 3 | . | . | . | . | . | .
CCOC(=O)C1=C(C)c2ccccc2N(C(=O)OC)C1(C)C(=O)OCC (configuration not stated) | -1 | 14 | -8 | 3 | 8.1* | -1 | 1 | -1
Cc1ccc(Cl)cc1NC(=O)CC1NC2CCCCC2NC1=O (configuration not stated) | 1 | 2 | 4 | -8 | 0 | 7 | . | .
C[C@@H]1CN([C@@H](C)CO)C(=O)c2cc(C#CC3CC3)cnc2O[C@H]1CN(C)S(=O)(=O)c1cccc(F)c1 | . | 12 | . | . | . | . | . | .
COc1ccc(NC(=O)c2cc(OC)c(OC)c(OC)c2Br)cc1OC | 0 | . | -4 | 4 | -2 | . | . | .
S=c1[nH]ncn1/N=C/c1ccc(N2CCOCC2)cc1 | 1 | ? | 3 | -14 | 9.2* | 1 | 9.2* | 11*

Screening results deposited in PubChem BioAssay by several laboratories.
